Test results published in PubChem BioAssay AID1159580 (chemical genetic matrix, 2015).
The whole screen tested about 5,500 compounds, of which about 2,000 (36%) were called active. About 18% were inconclusive and are not listed. No stated cut-off is given here; in the data, active means normalized growth mostly below about 0.91 (no sharp cut-off); inconclusive means no clear call, values can overlap the other calls; inactive means mostly above about 0.92. The list shows a part of the results.

Experiment: chemical genetic growth profiling, strain panel (AID 1159580);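 further: tested at 20 µM; growth read once vehicle control cultures reached saturation at 30 °C; 1 = growth at the plate median or of vehicle wells; lower values mean less growth of the strain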
Conditions: growth OD

Measured: normalized growth

CN(C(=O)CN(CCO)CC(=O)N(C)C(C)(C)Cc1ccccc1)C(C)(C)Cc1ccccc1
inactive: S. cerevisiae deletion strains, locus YJR066W, strain TOR1, hits give low values 0.977 | S. cerevisiae deletion strains, locus YJR075W, strain HOC1, hits give low values 0.979 | S. cerevisiae deletion strains, locus YKL009W, strain mrt4, hits give low values 0.965 | S. cerevisiae deletion strains, locus YKL068W, hits give low values 0.979 | S. cerevisiae deletion strains, locus YKL085W, strain MDH1 (second series), hits give low values 0.971 | S. cerevisiae deletion strains, locus YKL085W, strain MDH1, hits give low values 0.971 | S. cerevisiae deletion strains, locus YKL160W, strain elf1, hits give low values 1.01 | S. cerevisiae deletion strains, locus YKL190W, strain CNB1, hits give low values 0.992 | S. cerevisiae deletion strains, locus YKR001C, strain vps1, hits give low values 0.998 | S. cerevisiae deletion strains, locus YKR026C, strain gcn3, hits give low values 1.02 | S. cerevisiae deletion strains, locus YKR091W, strain srl3, hits give low values 0.999 | S. cerevisiae deletion strains, locus YLL001W, strain dnm1, hits give low values 1.02 | S. cerevisiae deletion strains, locus YLL026W, hits give low values 1.02 | S. cerevisiae deletion strains, locus YLL041C, strain sdh2, hits give low values 1.01 | S. cerevisiae deletion strains, locus YLR027C, strain aat2, hits give low values 1.02 | S. cerevisiae deletion strains, locus YLR039C, strain RIC1, hits give low values 1.03 | S. cerevisiae deletion strains, locus YLR058C, strain SHM2, hits give low values 0.997 | S. cerevisiae deletion strains, locus YLR102C, strain apc9, hits give low values 0.986 | S. cerevisiae deletion strains, locus YLR113W, strain HOG1, hits give low values 0.987 | S. cerevisiae deletion strains, locus YLR221C, strain rsa3, hits give low values 0.993 | S. cerevisiae deletion strains, locus YLR258W, strain gsy2, hits give low values 1 | S. cerevisiae deletion strains, locus YLR262C, strain YPT6 (second series), hits give low values 1.03 | S. cerevisiae deletion strains, locus YLR262C, strain YPT6, hits give low values 1.02 | S. cerevisiae deletion strains, locus YLR268W, strain sec22, hits give low values 0.962 | S. cerevisiae deletion strains, locus YLR320W, strain mms22, hits give low values 0.99 | S. cerevisiae deletion strains, locus YLR330W, strain CHS5, hits give low values 0.984 | S. cerevisiae deletion strains, locus YLR342W, strain FKS1 (second series), hits give low values 0.985 | S. cerevisiae deletion strains, locus YLR342W, strain FKS1, hits give low values 1.01 | S. cerevisiae deletion strains, locus YLR357W, strain rsc2, hits give low values 1.01 | S. cerevisiae deletion strains, locus YLR370C, strain arc18, hits give low values 1.02 | S. cerevisiae deletion strains, locus YLR371W, strain rom2, hits give low values 0.978 | S. cerevisiae deletion strains, locus YLR384C, strain iki3, hits give low values 1.01 | S. cerevisiae deletion strains, locus YLR418C, strain cdc73, hits give low values 0.989 | S. cerevisiae deletion strains, locus YML016C, strain PPZ1, hits give low values 0.994 | S. cerevisiae deletion strains, locus YML032C, strain rad52, hits give low values 0.98 | S. cerevisiae deletion strains, locus YML120C, strain ndi1, hits give low values 1.02 | S. cerevisiae deletion strains, locus YML124C, strain tub3, hits give low values 0.989 | S. cerevisiae deletion strains, locus YMR058W, strain fet3, hits give low values 1.02 | S. cerevisiae deletion strains, locus YMR078C, strain ctf18, hits give low values 0.974 | S. cerevisiae deletion strains, locus YMR125W, strain sto1, hits give low values 1.02 | S. cerevisiae deletion strains, locus YMR129W, hits give low values 1.01 | S. cerevisiae deletion strains, locus YMR205C, strain PFK2, hits give low values 1 | S. cerevisiae deletion strains, locus YMR223W, strain ubp8, hits give low values 0.97 | S. cerevisiae deletion strains, locus YMR231W, strain pep5, hits give low values 1.01 | S. cerevisiae deletion strains, locus YMR263W, strain SAP30, hits give low values 0.995 | S. cerevisiae deletion strains, locus YMR307W, strain GAS1, hits give low values 0.835 | S. cerevisiae deletion strains, locus YNL067W, strain RPL9B, hits give low values 0.994 | S. cerevisiae deletion strains, locus YNL071W, strain lat1, hits give low values 1.01 | S. cerevisiae deletion strains, locus YNL153C, strain GIM3, hits give low values 1.03 | S. cerevisiae deletion strains, locus YNL183C, strain NPR1, hits give low values 0.944 | S. cerevisiae deletion strains, locus YNL209W, strain ssb2, hits give low values 1.01 | S. cerevisiae deletion strains, locus YNL233W, strain BNI4, hits give low values 0.987 | S. cerevisiae deletion strains, locus YNL248C, strain rpa49, hits give low values 1 | S. cerevisiae deletion strains, locus YNL250W, strain rad50, hits give low values 0.996 | S. cerevisiae deletion strains, locus YNL271C, strain bni1, hits give low values 0.982 | S. cerevisiae deletion strains, locus YNL298W, strain CLA4, hits give low values 0.983 | S. cerevisiae deletion strains, locus YNL307C, strain MCK1, hits give low values 0.99 | S. cerevisiae deletion strains, locus YNL322C, strain KRE1 (second series), hits give low values 1.01 | S. cerevisiae deletion strains, locus YNR049C, strain mso1, hits give low values 1.02 | S. cerevisiae deletion strains, locus YNR052C, strain pop2, hits give low values 0.972 | S. cerevisiae deletion strains, locus YOL006C, strain TOP1, hits give low values 1.05 | S. cerevisiae deletion strains, locus YOL012C, strain htz1 0.857 | S. cerevisiae deletion strains, locus YOL147C, strain pex11, hits give low values 0.987 | S. cerevisiae deletion strains, locus YOR001W, strain rrp6, hits give low values 0.992 | S. cerevisiae deletion strains, locus YOR061W, strain CKA2, hits give low values 0.992 | S. cerevisiae deletion strains, locus YOR069W, strain VPS5, hits give low values 0.991 | S. cerevisiae deletion strains, locus YOR070C, strain gyp1, hits give low values 1.02 | S. cerevisiae deletion strains, locus YOR080W, strain dia2, hits give low values 1.01 | S. cerevisiae deletion strains, locus YOR083W, strain WHI5, hits give low values 1 | S. cerevisiae deletion strains, locus YOR106W, strain vam3, hits give low values 1.02 | S. cerevisiae deletion strains, locus YOR136W, strain idh2, hits give low values 0.984 | S. cerevisiae deletion strains, locus YOR144C, strain elg1, hits give low values 0.99 | S. cerevisiae deletion strains, locus YOR184W, strain ser1, hits give low values 0.976 | S. cerevisiae deletion strains, locus YOR231W, strain MKK1, hits give low values 0.991 | S. cerevisiae deletion strains, locus YOR265W, strain rbl2, hits give low values 1.02 | S. cerevisiae deletion strains, locus YOR270C, strain vph1, hits give low values 1.09 | S. cerevisiae deletion strains, locus YOR290C, strain snf2, hits give low values 1.01 | S. cerevisiae deletion strains, locus YOR316C, strain cot1, hits give low values 0.971 | S. cerevisiae deletion strains, locus YPL051W, strain arl3, hits give low values 0.999 | S. cerevisiae deletion strains, locus YPL078C, strain atp4, hits give low values 1.01 | S. cerevisiae deletion strains, locus YPL106C, strain sse1, hits give low values 0.991 | S. cerevisiae deletion strains, locus YPL240C, strain hsp82, hits give low values 1 | S. cerevisiae deletion strains, locus YPL256C, strain CLN2, hits give low values 0.98 | S. cerevisiae deletion strains, locus YPR119W, strain clb2, hits give low values 0.974 | S. cerevisiae deletion strains, locus YPR141C, strain kar3, hits give low values 0.981 | S. cerevisiae deletion strains, locus YPR163C, strain tif3, hits give low values 0.969 | S. cerevisiae deletion strains, locus YPR167C, strain met16, hits give low values 0.969 | S. cerevisiae deletion strains, strain wtn01, hits give low values 0.985 | S. cerevisiae strains, strain wild type, hits give low values 0.991
